uPA generation: blocks generation of uPA at the cell surface; cell surface uPA generation assay, qHTS; AID 540303; Potency, µM (highest dose often 38.3 µM), hits mostly inhibitors; actives 0.31% (n = 330,000); active means well fitted inhibition curve with a large enough effect; inconclusive means small, poorly fitted or top-dose-only effect; inactive means no such curve, though single readings can be large or run the other way; tested in mouse RAW 264.7 cells; further: nearly all actives have a fitted effect of over 55% in size
D3 ag: activates the human D3 dopamine receptor; P35462; D3R DiscoveRx beta-arrestin cells, luminescence, 90 min; max activation, %; actives 0.58% (n = 410,000); in the data active means max activation above about 30%
Target sequence (P35462 whole entry, looked up): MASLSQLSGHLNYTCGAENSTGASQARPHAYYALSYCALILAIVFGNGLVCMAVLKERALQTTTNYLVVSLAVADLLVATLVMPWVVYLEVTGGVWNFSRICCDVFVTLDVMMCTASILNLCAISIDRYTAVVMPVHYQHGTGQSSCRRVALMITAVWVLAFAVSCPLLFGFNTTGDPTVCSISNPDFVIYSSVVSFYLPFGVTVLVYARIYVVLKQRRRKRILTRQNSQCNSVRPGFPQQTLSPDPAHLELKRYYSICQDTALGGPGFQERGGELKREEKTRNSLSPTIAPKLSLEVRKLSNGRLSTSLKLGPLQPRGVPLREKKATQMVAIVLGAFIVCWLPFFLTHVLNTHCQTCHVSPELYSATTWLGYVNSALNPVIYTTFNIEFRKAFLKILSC
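Cells at 1500/well, incubated overnight, then treated with pinned compounds (dopamine as control) for 90 min at 37 degrees C. DiscoveRx reagent added for 30 - 60 minutes at room temperature; luminescence read.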
RGS4 inhibitor: blocks human RGS4-accelerated GTP hydrolysis; Potency, µM (highest dose often 114 µM), actives largely listed as inhibitors; P49798; Transcreener GDP fluorescence polarization, RGS4-accelerated GTP hydrolysis; AID 504845; actives 0.039% (n = 390,000); active means well fitted inhibition curve with a large enough effect; inconclusive means small, poorly fitted or top-dose-only effect; inactive means no such curve, though single readings can be large or run the other way; further: nearly all actives have a fitted effect of over 75% in size
Target sequence (P49798 whole entry, looked up): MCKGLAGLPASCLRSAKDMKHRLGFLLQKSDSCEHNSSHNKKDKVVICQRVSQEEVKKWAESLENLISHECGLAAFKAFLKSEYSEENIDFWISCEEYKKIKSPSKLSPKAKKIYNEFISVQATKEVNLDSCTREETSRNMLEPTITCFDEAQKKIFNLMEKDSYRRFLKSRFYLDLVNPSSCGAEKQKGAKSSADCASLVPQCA
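MLSMR compounds (23 nl, pin-transferred) preincubated 10 min at room temperature with a 500nM (2x) first reagent, then RGS4 at 900nM (2x) plus Transcreener GDP mix added; fluorescence polarization (620/688 nm) read before and after 90 min at 30 °C.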
D3 antag: D3 dopamine receptor (human) antagonism; actives 2.5% (n = 360,000); P35462; D3R cells, DiscoveRx beta-arrestin luminescence, antagonist mode; active compounds read low; AID 652054; max response, negative = inhibition, %; in the data active means max response below about -50%; inconclusive means no clear call, values can overlap the other calls
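Cells plated overnight at 1500 cells/well, then exposed to library compounds with dopamine controls for 90 minutes at 37 degrees C. DiscoveRx reagent added for 30–60 minutes at room temperature; luminescence read, quantitative HTS format.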
Each line names hits and unclear results; the compound was inactive in the other large screens. An excerpt weighted towards active compounds, which were near 3.1% of everything screened.

O=[N+]([O-])/C=C\c1ccc(N2CCOCC2)cc1	uPA generation 8.9µM
O=c1oc2ccc(F)cc2cc1-c1nc(-c2cccs2)no1	none (no result: uPA generation, D3 antag)
COCCCNC(=S)NC1CC2CCC(C1)N2Cc1ccccc1 (configuration not stated)	D3 antag -60
O=C1N=c2ccccc2=C1c1c(O)n(-c2cccc(F)c2)[nH]c1=O	D3 antag inconclusive
COc1cccc(COc2ccccc2C2Nc3ccc(Br)cc3C(=O)N2NC(=O)c2ccncc2)c1 (configuration not stated)	RGS4 inhibitor inconclusive, D3 antag -55.3
Cc1cc(C)n(-c2nc3ccccc3nc2Nc2ccc(Cl)cc2Cl)n1	D3 ag 58 (no result: uPA generation, D3 antag)
CCOC(=O)/C(=C/c1c(C)n(C)c2ccc([N+](=O)[O-])cc12)C(C)=O	D3 antag -53.8
Cc1c(CCNC(=O)c2ccc(Br)o2)sc2nc(-c3ccc(Cl)cc3)nn12	none (no result: uPA generation, D3 antag)
COc1ccc(C(CNC(=O)c2cccc(NS(=O)(=O)c3ccc(C)c(F)c3)c2)N(C)C)cc1 (configuration not stated)	D3 antag -58.5
CSc1ccc(CN2CCC(CO)(Cc3ccc(Cl)cc3)CC2)cc1	none
COc1ccc(N(C(=O)/C=C\C(=O)Nc2ccc(C)cc2)C(C(=O)NCc2ccco2)c2ccc(C)cc2)cc1 (configuration not stated)	none (no result: uPA generation, D3 antag)
N#CCSc1nc(-c2ccccc2)nc2ccccc12	none
CCS(=O)(=O)N1CCN(c2ccccc2F)CC1	none
CCCCCCCCCCCCCCCC(=O)OCCC1CCN(CCCN2c3ccccc3Sc3ccc(S(=O)(=O)N(C)C)cc32)CC1	none (no result: uPA generation, RGS4 inhibitor, D3 antag)
COc1ccc(C(NC(=O)C2CCN(CCOc3ccccc3)CC2)c2ccccn2)cc1 (configuration not stated)	D3 antag inconclusive (no result: uPA generation, RGS4 inhibitor)
Cc1ccc(C(=O)COC(=O)CN2C(=O)C3C4C=CC(C4)C3C2=O)cc1[N+](=O)[O-] (configuration not stated)	none
CCOC(=O)C1CCCN(c2nc3ccccc3nc2C(C#N)C(=O)OCCOC)C1 (configuration not stated)	none
Oc1c(Br)cc(Br)cc1C=Nc1ccc2c(c1)OCCO2	D3 antag -63.5
COc1ccc(OCCCN2CCCCCC2)cc1	D3 antag -64.4
Cc1cccc(NC(=O)CSC2=Nc3ccccc3C3=NC(CCC(=O)NCc4ccco4)C(=O)N23)c1 (configuration not stated)	none (no result: uPA generation, D3 antag)
O=C(/C=C/c1ccc(Br)cc1)NC(=S)Nc1ccc(S(=O)(=O)Nc2nccs2)cc1	D3 antag -53
CCOc1ccc(OCc2ccc(C(=O)N/N=C(\C)c3ccccn3)cc2)cc1	D3 antag -81
CCN(CC)CCn1c(NCc2cc(OC)ccc2OC)nc2ccccc21	RGS4 inhibitor inconclusive, D3 antag -88
CCNC(=O)/C(C#N)=C/c1c(N2CCN(c3ccccc3)CC2)nc2c(C)cccn2c1=O	D3 antag -69
O=C(COc1ccccc1-c1ccccc1)NN=C1CCCC1	uPA generation 10µM
CCn1c(O)c(C2=c3ccccc3=NC2=O)c2cc(Br)ccc21	D3 antag -80.3
Cc1ccc(C)c(Cn2c(=O)n(C(C)C)c(=O)c3oc4ccccc4c32)c1	none (no result: uPA generation, D3 antag)
Cc1ccc(S(=O)(=O)c2cn(CC(=O)Nc3ccccc3)c3cc4c(cc3c2=O)OCO4)cc1	none (no result: uPA generation, D3 antag)
COc1ccc(S(=O)(=O)N(CC(=O)Nc2ccc3c(c2)OCO3)c2ccc(C)cc2)cc1	none (no result: uPA generation, D3 antag)
COc1ccc(N2CCN(CCCNC(=O)Nc3ccccc3)CC2)cc1	none
NC1=NC2(CCCCC2)n2c(nc3ccccc32)N1	none
COc1c(C)cc(S(=O)(=O)NCc2ccco2)c(C)c1C	D3 ag 31
CC1CC(=S)Nc2ccccc2S1 (configuration not stated)	D3 antag -77
CCn1c(=O)n(CC)c2cc(S(=O)(=O)N3CCCCC3)c(C)cc21	D3 ag 31 (no result: uPA generation)
O=C(c1ccco1)N(Cc1ccc(Cl)cc1)C1CCS(=O)(=O)C1 (configuration not stated)	D3 ag 38.1
O=C(c1ccncc1)N1CCN(C(=O)c2cccs2)CC1	none
Clc1ccc(N2CCN(Cc3ccco3)CC2)cc1	D3 antag inconclusive
S=c1[nH]nc(-c2cccnc2)n1/N=C/c1cccs1	D3 antag -111
c1ccc(-c2nc(-c3ccncc3)no2)cc1	none
OCCCNCc1ccc(N(c2ccccc2)c2ccccc2)cc1	D3 antag -66
CCn1c(C(=O)NCc2ccc(OC(C)C)cc2)cc2oc3ccccc3c21	none (no result: uPA generation, D3 antag)
CCN(Cc1ccc2c(c1)OCCO2)C(=O)CSc1nc(C)nc2sc(C)c(C)c12	D3 ag 31
O=C(NCC1CCN(Cc2cccc(Cl)c2)CC1)Nc1ccc(Cl)cc1	D3 antag -60.7
CC(C)c1nn2c(=O)cc(COC(=O)c3ccc(NC(=O)C4CCCCC4)cc3)nc2s1	none (no result: uPA generation, D3 antag)
CN(CC(=O)Nc1cccc(C(F)(F)F)c1)Cc1ccccc1	D3 antag -53.6 (no result: uPA generation)
Clc1ccccc1N1CCN(Cc2ccco2)CC1	D3 antag -56
O=S1(=O)C2CC3C=CC2(O3)C(O)C(Cc2ccccc2)N1Cc1cccc(F)c1 (configuration not stated)	none (no result: uPA generation, D3 ag, D3 antag)
CC1=C(C(=O)Nc2ccccc2)C(c2ccc(C(C)C)cc2)N2C(=O)CSC2=N1 (configuration not stated)	D3 antag -51
O=[N+]([O-])c1ccc(O)c(C=Nc2ccc3c(c2)OCCO3)c1	none
CN[C@@H](C)C(=O)NC[C@H]1O[C@@H](n2cnc3c(N)ncnc32)[C@H](O)[C@@H]1O	none
COc1ccc(C(=O)NC2CCCN(Cc3ccccc3F)C2)c(OC)c1OC (configuration not stated)	none
CN(CCCOc1ccccc1F)Cc1ccccc1	D3 antag -85
Cc1ccc2cccc(NC(=O)c3cccc4c(Cl)cccc34)c2n1	none (no result: uPA generation, D3 antag)
CCN(c1ccccc1)S(=O)(=O)c1ccc(Cl)c(NC(=O)CNCc2ccccc2OC)c1	uPA generation inconclusive, D3 antag -66
COc1cccc(Nc2nc3ccccc3nc2NS(=O)(=O)c2ccc(NC(C)=O)cc2)c1	none
COc1cccc(NC(=O)c2csc3c2CCCCC3)c1	D3 ag 43.8 (no result: uPA generation, D3 antag)
COc1ccc(CN2CCN(Cc3cccc(Oc4ccccc4)c3)CC2)c(OC)c1OC	D3 antag -70.3
CCOc1ccc(C(=O)Nc2cccc(OCc3cc(=O)n4cc(C)sc4n3)c2)cc1	none (no result: uPA generation, D3 antag)
CCN(CC)S(=O)(=O)c1ccc(NC(=O)[C@H](CCSC)N2Cc3ccccc3C2=O)cc1	none (no result: uPA generation, D3 antag)
CC(=O)Nc1cc(-c2cccc(C(=O)NCCN(C)C)c2)cn2c(-c3ccccc3)cnc12	D3 antag -52 (no result: uPA generation, RGS4 inhibitor)
CCn1c(=N)c(C(=O)NCc2cccnc2)cc2c(=O)n3cc(C)ccc3nc21	none (no result: uPA generation, D3 antag)
CC1=C(C(=O)Nc2ccccc2)C(c2ccccc2)N2C(=O)CSC2=N1 (configuration not stated)	none
Cc1ccc(NC(=O)C2CCCN(S(=O)(=O)c3c(C)n[nH]c3C)C2)c(C)c1 (configuration not stated)	none (no result: uPA generation, D3 antag)
S=c1[nH]nc(-c2ccncc2)n1/N=C/C=C/c1ccco1	RGS4 inhibitor inconclusive
S=c1[nH]nc(-c2n[nH]c3c2CCC3)n1/N=C/C=C/c1ccccc1	D3 antag -115
O=S(=O)(c1ccc(OCC(O)CN2CCc3ccccc3C2)cc1)N1CCOCC1 (configuration not stated)	D3 antag -57
CCCCNC(=O)N1CCc2ccccc2C1	RGS4 inhibitor inconclusive
